Screening results: PubChem BioAssay, The Scripps Research Institute Molecular Screening Center
Compounds with a hit are over-represented: about 2.9% of the library has one in this group of screens.
pPAFAH inh – pPAFAH enzyme inhibitors, primary screen, biochemical, fluorescence polarization, human. hit rate 1.5% among 330,000. AID 463082, 2010. Platelet-activating factor acetylhydrolase (Homo sapiens), Q13093. inhibition, % at 3.39 µM. recombinant pPAFAH, FP-rhodamine probe fluorescence polarization;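 active = inhibition above the mean inhibition across the screen plus 3 SD, cut at about 25% in these data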;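 also: inhibitors block binding of the rhodamine activity-based probe so polarization drops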
Target sequence (Q13093 whole entry, looked up): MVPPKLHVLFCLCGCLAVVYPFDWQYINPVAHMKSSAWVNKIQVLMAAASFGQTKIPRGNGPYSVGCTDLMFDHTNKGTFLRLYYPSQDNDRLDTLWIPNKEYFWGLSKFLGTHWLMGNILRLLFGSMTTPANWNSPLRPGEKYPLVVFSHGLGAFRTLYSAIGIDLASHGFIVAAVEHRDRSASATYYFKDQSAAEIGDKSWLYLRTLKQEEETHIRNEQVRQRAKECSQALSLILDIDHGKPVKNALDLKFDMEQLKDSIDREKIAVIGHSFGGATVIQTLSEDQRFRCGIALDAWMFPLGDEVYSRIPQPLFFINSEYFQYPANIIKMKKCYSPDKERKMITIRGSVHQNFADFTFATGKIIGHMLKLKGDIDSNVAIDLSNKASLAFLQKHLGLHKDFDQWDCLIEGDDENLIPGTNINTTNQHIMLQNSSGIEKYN
PAFAH1B2 inh – PAFAH1B2 enzyme inhibitors, primary screen, biochemical, fluorescence polarization, human; inhibition, % at 3.39 µM; hit rate 1.2% among 340,000; Platelet-activating factor acetylhydrolase IB subunit alpha2 (Homo sapiens), P68402; AID 492953, 2010; recombinant PAFAH1B2, FP-rhodamine activity probe;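 active = inhibition above the mean of all tested compounds plus 3 SD, cut at about 24% in these data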
Target sequence (P68402 whole entry, looked up): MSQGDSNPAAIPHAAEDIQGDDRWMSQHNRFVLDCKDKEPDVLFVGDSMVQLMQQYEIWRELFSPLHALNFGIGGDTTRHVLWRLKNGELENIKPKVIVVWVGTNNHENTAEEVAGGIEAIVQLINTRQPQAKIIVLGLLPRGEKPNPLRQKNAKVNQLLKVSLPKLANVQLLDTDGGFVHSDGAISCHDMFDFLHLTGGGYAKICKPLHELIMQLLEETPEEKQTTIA
PME-1 inh – PME-1 inhibitors via competitive probe labeling, primary screen, biochemical, fluorescence polarization, FP-Rh probe, HTS; inhibition, % at 5.9 µM; Protein phosphatase methylesterase 1 (Homo sapiens), Q9Y570; hit rate 0.53% among 320,000; recombinant PME-1;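 active = inhibition above the campaign mean of all compounds plus 3 SD, cut at about 26% in these data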;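 also: competitive labeling of PME-1 active site by serine hydrolase directed probe; inhibitors block probe labeling so polarization falls and inhibition rises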
PAFAH1B3 inh – PAFAH1B3 enzyme inhibitors, primary screen, biochemical, fluorescence polarization, human; Platelet-activating factor acetylhydrolase IB subunit alpha1 (Homo sapiens), Q15102; recombinant PAFAH1B3, FP-rhodamine probe; inhibition, % at 3.39 µM; AID 492972, 2010; hit rate 0.28% among 340,000;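 active = inhibition above the screen-wide average of all tested compounds plus 3 SD, cut at about 25% in these data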
PAFAH2 FP inh – PAFAH2 enzyme inhibitors, primary screen, biochemical, fluorescence polarization, human; Platelet-activating factor acetylhydrolase 2, cytoplasmic (Homo sapiens), Q99487; recombinant PAFAH2, FP-rhodamine activity probe; inhibition, % at 3.39 µM; hit rate 0.99% among 340,000; AID 492956, 2010;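 active = inhibition above the mean over all tested compounds plus 3 SD, cut at about 30% in these data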;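 also: inhibitors block probe labeling of enzyme so polarization drops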
Fam108B counter – mouse Fam108B serine hydrolase inhibitors, primary screen, counter-screen for RBBP9 inhibitor project, biochemical, fluorescence polarization | recombinant Fam108B, FP-Rh probe fluorescence polarization | inhibition, % at 9.51 µM | hit rate 0.33% among 300,000;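 active = inhibition above the screen mean inhibition plus 3 SD, computed separately per campaign, cut at about 18% in these data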;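 also: inhibitors lower polarization as less probe binds the enzyme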
Numbers stand for hits; 0 = inactive; - = not tested or not shown.

SMILES	pPAFAH inh	PAFAH1B2 inh	PME-1 inh	PAFAH1B3 inh	PAFAH2 FP inh	Fam108B counter
COc1ccccc1CCC(=O)OCC(=O)Nc1cccc(S(=O)(=O)N2CCCCC2)c1	0	0	0	0	0	0
CCOC(=O)c1nn(-c2ccccc2C)c2nc(-c3ccc(Cl)cc3)c(C#N)c(=O)n12	0	0	0	0	0	0
COCC(=O)Nc1ncc(S(=O)(=O)c2ccc([N+](=O)[O-])cc2)s1	0	28	0	0	0	0
CC(C)Sc1oc(-c2ccco2)nc1S(=O)(=O)c1ccc(F)cc1	26	0	0	0	0	0
COc1ccccc1C(=O)NC(=O)Nc1nc(-c2ccccc2)cc(C(F)(F)F)n1	0	0	0	0	0	0
CCC(=O)NC(c1cccs1)c1cc(Cl)c2cccnc2c1O (stereo not drawn)	34	0	0	0	0	0
O=[N+]([O-])c1cc(/C=N\Nc2ccccn2)ccc1Cl	0	0	0	0	0	0
O=C(COC(=O)Cc1c[nH]c2ccccc12)Nc1ccccc1	0	0	0	0	0	0
COc1cc(NC(=O)c2ccco2)c(OC)cc1NC(=O)Nc1ccccc1Cl	0	0	0	0	0	0
CC1(C)C(=O)Nc2ccccc2N1C(=O)COC(=O)Cc1ccc(Cl)c(Cl)c1	0	28	-	0	0	-
O=C(COC(=O)c1cccs1)Nc1nc(-c2ccccc2)cs1	0	0	0	0	0	0
O=C(NC(=S)Nc1ccc(S(=O)(=O)N2CCCC2)cc1)C1CC1	0	0	0	0	0	0
CCc1cc(=O)oc2cc(C)cc(OCC(=O)N[C@@H](CSCc3ccccc3)C(=O)O)c12	0	0	0	0	0	0
O/N=C1/C2C3C(Br)C4C5CC(C1C53)C24 (stereo not drawn)	0	29	0	0	0	0
COc1ccc(C2=NN(c3ccc(C(=O)O)cc3)C(c3ccc(OC)c(OC)c3)C2)cc1 (stereo not drawn)	27	0	0	0	0	0
N#C/C(=C/c1cn(CC(=O)O)c2ccccc12)C(=O)NCc1ccccc1	0	0	0	0	0	0
Cc1ccccc1NC(=O)NCCc1ccc(Cl)cc1	0	29	0	0	0	0
Cc1ccc2c(c1)c1c3n2CC(=C2C(=O)OC(C)(C)OC2=O)NC3CCC1 (stereo not drawn)	29	0	0	0	0	0
O=[N+]([O-])c1cccc(NN=Nc2ccccc2)c1	0	0	0	0	0	0
O=S(=O)(c1ccc(F)cc1)n1cnc2ccccc21	0	26	0	0	0	0
CC(C)(C)Cc1nnc(NS(=O)(=O)c2ccc(F)cc2)s1	0	31	0	0	0	0
Cc1ccccc1-c1cc(=O)c2c(O)cccc2o1	0	0	0	0	0	0
COC(=O)NN=C1CCC(c2ccccc2)CC1 (stereo not drawn)	-	0	-	0	0	-
O=C(COC(=O)c1ccc([N+](=O)[O-])s1)NCc1ccc(F)cc1	26	0	0	44	53	0
Oc1ccc(/C=N/n2c(COc3ccccc3)n[nH]c2=S)c(O)c1	0	0	0	0	0	0
SMILES	pPAFAH inh	PAFAH1B2 inh	PME-1 inh	PAFAH1B3 inh	PAFAH2 FP inh	Fam108B counter
O=C(COC(=O)c1ccc([N+](=O)[O-])s1)NCCc1ccccc1	0	0	0	32	34	-
COc1cccc(C(=O)Nc2ccc3nc(N4CCN(c5ncccn5)CC4)cc(C)c3c2)c1OC	82	-	0	-	-	0
CCn1c(SCC(=O)n2nc(C)cc2C)nnc1-c1ccc2c(c1)OCO2	0	0	0	0	0	0
O=S1(=O)c2ccccc2N=NN1Cc1cc(Cl)cc(Cl)c1	33	-	0	-	-	0
Cc1ccc(OCC(=O)N2CC(C)CC(C)C2)c([N+](=O)[O-])n1 (stereo not drawn)	0	0	-	0	0	-
CCN(C(=O)CN1CCN(c2ccc(O)cc2)CC1)c1c(N)n(Cc2ccccc2)c(=O)[nH]c1=O	0	0	0	0	0	0
O=C(CCn1cnnn1)NC1CCCN(Cc2ccccc2F)C1 (stereo not drawn)	0	0	0	0	0	0
C=CCOc1ccc(/C=C2\SC(=S)N(C(C(=O)O)c3ccccc3)C2=O)cc1 (stereo not drawn)	-	0	-	0	0	-
Cc1ccc(C)c(NC(NC(=O)c2cccnc2)C(Cl)(Cl)Cl)c1 (stereo not drawn)	0	0	0	0	0	0
CC1(C)CC2CC(C)(CN2C(=O)COC(=O)c2ccc(O)cc2O)C1 (stereo not drawn)	0	25	-	0	0	-
Nc1cc2cccnc2cc1Cl	-	0	-	37	44	-
O=C(Nc1cccc(Cl)c1)OCCOc1ccccc1	-	0	-	0	0	-
FC(F)(F)c1cccc(Cc2noc(CN(Cc3ccccn3)CC3CCCO3)n2)c1 (stereo not drawn)	33	0	0	0	0	0
Cc1ccccc1NC(=O)Cc1nc(CN(C)CC(=O)Nc2cccc(F)c2)cs1	0	0	0	0	0	-
COCCn1c(=NC(=O)/C=C/c2cccs2)sc2cc(NC(C)=O)ccc21	0	0	0	0	0	0
Cc1cc(C(=O)NC(C)c2ccncc2)no1 (stereo not drawn)	0	0	0	0	0	0
Cc1ccc(S(=O)(=O)NCCCNS(=O)(=O)c2ccc(C)cc2)cc1	26	0	0	0	0	-
COC(=O)C1=NNC2C(=O)N(c3ccc(C)cc3)C(=O)C12 (stereo not drawn)	0	0	0	0	0	0
Cc1cccc2sc(NNC(=O)c3cc(=O)c4ccccc4o3)nc12	27	0	47	0	0	0
Cc1ccc(-n2cnc(=O)c3cccnc32)cc1	0	0	0	0	0	0
O=C1c2ccccc2C2=Nc3ccccc3SC(c3ccc(Cl)cc3)C12 (stereo not drawn)	0	0	0	0	0	0
O=[N+]([O-])c1cc(C=Nc2cccc3c(O)cccc23)ccc1Cl	25	-	0	-	-	0
C=CCn1c(SCc2nc3sc(C(=O)O)c(C)c3c(=O)[nH]2)nnc1-c1ccc(C(C)(C)C)cc1	26	0	0	0	0	0
O=C(O)c1ccccc1C(=O)Nc1ccc(S(=O)(=O)Nc2ccc(F)cc2)cc1	0	0	0	0	0	0
Clc1ccc2nc(-c3ccccn3)c(Nc3ccc4c(c3)OCO4)n2c1	27	0	0	0	0	0
O=C1C=C(NCCc2cc(Br)c(O)c(Br)c2)C(=O)c2ncccc21	-	28	-	68	37	-
CCS(=O)(=O)c1ccc(O)c(NC(=O)c2ccc(S(=O)(=O)N3CCCCCC3)cc2)c1	28	0	-	0	0	-
CCOc1ccccc1NC(=O)CSc1nc2[nH]ncc2c(=O)[nH]1	0	0	0	0	0	0
Cc1cccc(C)c1NC(=O)CNC(=O)c1ccc(N2CCCC2=O)cc1	0	0	0	0	0	-
